The values that follow come from ChEMBL document CHEMBL1201862, “PubChem BioAssay data set” (2004).

Hit rate of the full screen: of about 400,000 compounds, about 2,100 (0.53%) were called active. Roughly 14% stayed inconclusive and do not appear here. No rule for the calls is given here. Shown is part of a subset that was picked to be rich in actives.

Ataxin-2 (Homo sapiens), sequence (Q99700 whole entry): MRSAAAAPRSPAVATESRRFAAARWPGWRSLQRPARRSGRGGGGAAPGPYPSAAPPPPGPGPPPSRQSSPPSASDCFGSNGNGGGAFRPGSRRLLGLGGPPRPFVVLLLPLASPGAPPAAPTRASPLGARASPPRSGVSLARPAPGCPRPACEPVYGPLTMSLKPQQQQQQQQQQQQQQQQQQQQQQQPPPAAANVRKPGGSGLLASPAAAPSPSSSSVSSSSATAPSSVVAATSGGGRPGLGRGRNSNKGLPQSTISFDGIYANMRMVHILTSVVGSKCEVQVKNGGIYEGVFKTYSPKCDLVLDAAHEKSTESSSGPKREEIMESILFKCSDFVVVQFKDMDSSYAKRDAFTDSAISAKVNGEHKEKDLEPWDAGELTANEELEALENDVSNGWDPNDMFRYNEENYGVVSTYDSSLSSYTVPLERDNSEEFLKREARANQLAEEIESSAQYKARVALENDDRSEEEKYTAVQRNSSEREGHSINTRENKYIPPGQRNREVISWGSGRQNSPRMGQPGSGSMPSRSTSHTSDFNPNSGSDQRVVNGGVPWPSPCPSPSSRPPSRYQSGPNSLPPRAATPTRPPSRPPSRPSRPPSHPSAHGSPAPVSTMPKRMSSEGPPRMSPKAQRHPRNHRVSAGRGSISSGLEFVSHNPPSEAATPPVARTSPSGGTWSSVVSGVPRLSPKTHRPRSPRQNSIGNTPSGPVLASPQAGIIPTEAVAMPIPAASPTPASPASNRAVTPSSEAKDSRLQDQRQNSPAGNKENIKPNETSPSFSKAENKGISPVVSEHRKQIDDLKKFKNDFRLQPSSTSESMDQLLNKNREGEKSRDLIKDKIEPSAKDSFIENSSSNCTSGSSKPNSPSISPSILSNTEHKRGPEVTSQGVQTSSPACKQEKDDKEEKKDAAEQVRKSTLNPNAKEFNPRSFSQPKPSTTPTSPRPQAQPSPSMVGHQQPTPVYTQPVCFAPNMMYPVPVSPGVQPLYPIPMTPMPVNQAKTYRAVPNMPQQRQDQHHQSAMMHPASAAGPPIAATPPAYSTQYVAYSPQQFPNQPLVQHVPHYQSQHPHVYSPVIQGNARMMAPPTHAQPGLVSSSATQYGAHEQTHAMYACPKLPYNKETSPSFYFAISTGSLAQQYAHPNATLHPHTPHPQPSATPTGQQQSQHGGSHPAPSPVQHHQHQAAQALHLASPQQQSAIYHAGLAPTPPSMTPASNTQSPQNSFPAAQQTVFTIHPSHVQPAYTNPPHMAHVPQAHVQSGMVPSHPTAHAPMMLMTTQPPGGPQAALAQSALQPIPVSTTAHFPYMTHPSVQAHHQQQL

This experiment concerns the target Ataxin-2 (Homo sapiens) (UniProt Q99700). The experiment is described as follows: qHTS for Inhibitors of ATXN expression. In kind it is functional. Background: In qHTS, concentration-response curves come from the screen itself.
Consider `Cc1ccc(NC(=O)c2ccc(Nc3c([N+](=O)[O-])cc([N+](=O)[O-])cc3[N+](=O)[O-])cc2)cc1`, for which the Potency is 15.8 µM (active). Under `CN(CC(=O)Nc1cccc(C(F)(F)F)c1)S(=O)(=O)c1ccc2[nH]c3c(c2c1)CCCC3` stands 35.5 µM (active). The entry for `CCCC(=O)n1nc(-c2ccc(C)cc2)nc1NCc1ccco1` is “inactive”; for `Cc1nn(C)c(C)c1N1C(=O)c2cccc3c(N)ccc(c23)C1=O` it is “inactive”. Under `O=C(NN=C1CCCC1)NC1CCCCC1` stands “inactive”; under `CC(=O)C1=C(C)NC(SCC(=O)Nc2nc3ccccc3s2)=C(C#N)C1c1ccc(Cl)cc1` (stereo not drawn), “inactive”. As for `CCOC(=O)N1CCC(NC(=O)c2cc(C(=O)Nc3ccc(F)cc3F)ccc2CO)CC1`, the Potency result was “inactive”. The entry for `CC[C@@H]1C(c2ccccc2)=NN(c2ccccc2)[C@H]1C(=O)N1CCOC1=O` is “inactive”.

Turning to `COc1ccc(OC)c(NC(=O)c2nc3ccccc3s2)c1`, the Potency entry was “inactive”.

For the molecule `O=C(Nc1ccc(N2CCOCC2)cc1)c1cccc(S(=O)(=O)N2CCCCCC2)c1`, the Potency result is “inactive”. For `COc1ccc(S(=O)(=O)N2CCOCC2)cc1NC(=O)COC(=O)c1oc2ccccc2c1C`, the Potency result was “inactive”. The entry for `CN1c2ccccc2Oc2nnc(Cl)cc21` is “inactive”; for `N=c1c(C(=O)NC2CCCCC2)cc2c(=O)n3ccccc3nc2n1CC1CCCO1` (stereo not drawn) it is “inactive”. Under `Cn1c(-c2c(N)n(C3CCCC3)c3nc4ccccc4nc23)nc2ccccc21` stands “inactive”; under `CCOC(=O)c1c(-c2ccccc2)oc2ccc(OCC(O)CNCCN(C)C)cc12` (stereo not drawn), “inactive”. Under `Fc1ccc(Br)cc1C1C=C(c2ccc(Br)cc2)Nc2nnnn21` (stereo not drawn) stands “inactive”.

With `CC(=O)Nc1cccc(C(=O)NC2CCCc3c2cnn3-c2ccc(C(C)(C)C)cc2)c1` (stereo not drawn), the Potency is 8.91 µM (active).

On to `O=C(Oc1cccc2ccccc12)C1CC1`, for which the Potency result was “inactive”. Under `Cc1ccc(Nc2nc(-c3ccc(O)cc3O)cs2)nc1` stands 44.7 µM (active); under `C=CCOc1c(Br)cc(CNCCCN2CCOCC2)cc1OC`, “inactive”; under `Oc1nc(/C=C/c2cccc3ccccc23)nc2ccccc12`, “inactive”.

For the molecule `CCOC(=O)c1cc2c(=O)n3ccccc3nc2n(CC2CCCO2)/c1=N\C(=O)c1ccc(OC)cc1OC` (stereo not drawn), the Potency result was “inactive”. Consider `CN1/C(=C/C(=O)c2nc(S(C)(=O)=O)ncc2Cl)C(C)(C)c2ccccc21`, for which the Potency was 31.6 µM (active). The figure for `Cc1ccc(Nc2nc(NCC3CC3)nc3ccsc23)c(C)c1` is 20 µM (active).

Take `O=C(/C=C/Sc1ccccc1)c1ccccc1`: the Potency was 15.8 µM (active).

Consider `COc1ccccc1-c1cc(C(F)(F)F)nc(S(=O)(=O)CCCC(=O)N2CCCCC2C)n1` (stereo not drawn), for which the Potency is 39.8 µM (active).

`Cc1ccc(Cn2nc(C)c(NC(=O)CSc3nc4c(c(C(F)(F)F)n3)CCc3ccccc3-4)c2C)cc1`: the Potency was 20 µM (active). Under `COc1cccc(NC(=O)c2sc3nc(C)c(C(=O)Nc4ccc(C)cc4C)c(-c4ccc(Br)cc4)c3c2N)c1` stands “inactive”. The entry for `NC(=O)c1cc(-c2ccccc2)nc2ccc(Br)cc12` is “inactive”; for `CCSc1nnc(NC(=O)c2ccccn2)s1` it is 25.1 µM (active); for `Cc1nc2nc(SCc3ccccc3)nn2c(O)c1CCC(C)C` it is “inactive”. Under `CC1C(=O)N(Cc2cn(CCC3OCCO3)nn2)CCS(=O)(=O)N1Cc1ccc(-c2ccc(Cl)c(Cl)c2)cc1` (stereo not drawn) stands 31.6 µM (active).

For the molecule `Fc1ccc(NC(S)=Nc2nccs2)cc1`, the Potency entry was “inactive”.

For the molecule `Nc1cccc2c1C(=O)N(CCOc1ccccc1F)C2=O`, the Potency entry was “inactive”. The figure for `O=C(CCS(=O)(=O)c1ccccc1)N(CCCN1CCOCC1)c1nc2ccccc2s1` is 39.8 µM (active); for `O=C1/C(=C/NCc2ccccn2)c2ccccc2C(=O)N1c1ccccc1` it is “inactive”; for `Cc1c(Br)c(C(F)(F)F)nn1CC(=O)NCc1ccco1` it is “inactive”. Regarding `Cc1cccc(Nc2nc(-c3ccccc3)c(C(=O)Nc3cccnc3)s2)c1`, the Potency result is “inactive”. Under `CCn1c(=O)cc(SCC(=O)N2CCN(c3cc(C)ccc3C)CC2)c2ccccc21` stands 35.5 µM (active); under `CCOC(=O)c1c(C)[nH]c(C(=O)COC(=O)CCNS(=O)(=O)c2ccc(NC(C)=O)cc2)c1C`, “inactive”.

`CC(C)=CCN1CCN(Cc2cccc3nonc23)CC1CCO` (stereo not drawn): the Potency result was “inactive”. On to `Cc1ccc2nc(N3CCN(C)CC3)c(C=O)c(=O)n2c1`, for which the Potency entry was “inactive”.

On to `O=c1c2c(-c3ccccc3)csc2nc2c3ccccc3c(NCCN3CCOCC3)nn12`, for which the Potency result was “inactive”. The entry for `Cc1cccc(C)c1NC(=O)CN1C(=O)COc2ccccc21` is “inactive”; for `O=C(O)CCSc1nnc(CNc2ccc(Cl)cc2)n1Cc1ccccc1` it is “inactive”; for `COc1ccc(C(=O)N[C@H](C(=O)Nc2nc3ccccc3[nH]2)C(C)C)cc1` it is “inactive”.

Take `COc1ccc(/C=C/C(=O)N(C)c2ccccc2C(=O)O)cc1`: the Potency entry is “inactive”. For `CC(=O)Nc1cccc(-c2csc(Nc3cc(C)ccn3)n2)c1`, the Potency was 25.1 µM (active). Under `CC(C)C[C@H](NC(=O)c1[nH]cnc1C(=O)N[C@@H](C)C(=O)OC(C)(C)C)C(=O)OC(C)(C)C` stands 35.5 µM (active); under `Oc1nc2ccccc2nc1-c1c[nH]c2ccccc12`, “inactive”.

`CNc1nc(N)c([N+](=O)[O-])c(NCC2CCCO2)n1` (stereo not drawn): the Potency result is “inactive”.

For the molecule `CC(C)=CCC/C(C)=C/CNC(=O)C[C@H]1C[C@H](C(=O)N2CCOCC2)[C@@]2(CCC3CCCC3)c3[nH]c4cc(CCC(=O)N(C)C)ccc4c3CCN2C1=O`, the Potency was 35.5 µM (active).

Consider `CC(C)N1CC(C(=O)Nc2cccc([N+](=O)[O-])c2)CC1=O` (stereo not drawn), for which the Potency entry was “inactive”. The figure for `COc1ccc(Nc2c3c(nc4ccccc24)CCC3)cc1Cl` is 28.2 µM (active). The figure for `CC(C)C[C@H]1CNC(=S)N1C[C@H]1CCCN1C[C@H](CC(C)C)N1C[C@H](Cc2ccc(O)cc2)N(CC2CCCCC2)C1=S` is 35.5 µM (active); for `CSc1ccccc1NC(=O)c1cc(C2CC2)on1` it is “inactive”. The figure for `COc1ccccc1/C=C/C1(C(=O)NC2CCCC2)CC(=O)N1c1ccc(F)cc1` (stereo not drawn) is 14.1 µM (active). As for `CC1(C)Cc2c(C#N)c(NCCO)nc(-c3ccco3)c2CO1`, the Potency entry was “inactive”. Under `Cc1cccc(/N=c2\oc3cc(O)ccc3cc2C(N)=O)c1` stands “inactive”; under `O=C(NCCCN1CCOCC1)/C(=C/c1cccnc1)NC(=O)c1ccccc1`, “inactive”; under `CN(C)c1ccc(N=Nc2ccccc2C(=O)OCC(=O)NC2CCCC2)cc1`, 28.2 µM (active).

Turning to `COc1cc(Cl)cc(/C=N/NC(N)=O)c1O`, the Potency entry is “inactive”. As to `Cc1nc2nc(SCC(=O)O)nn2c(C)c1Cc1ccccc1Cl`, the Potency result was “inactive”.

Consider `Cc1cccn2c(=O)c3cc(C(=O)NC4CCCC4)c(=N)n(Cc4ccc(F)cc4)c3nc12`, for which the Potency entry is “inactive”.

As for `O=C(Nc1cccc(NC(=O)c2cc([N+](=O)[O-])ccc2Cl)n1)c1cc([N+](=O)[O-])ccc1Cl`, the Potency was 22.4 µM (active). In the case of `Cc1ccc(C(=O)NCC(=O)N/N=C/c2cccs2)cc1[N+](=O)[O-]`, the Potency entry is “inactive”.

For the molecule `Cc1cccc(C)c1N(CC(=O)NCc1ccc(F)cc1)C(=O)c1csnn1`, the Potency entry was “inactive”. As to `CCOC(=O)c1c(NC(=O)C(C)Sc2cccc[n+]2[O-])sc2c1CCN(Cc1ccccc1)C2` (stereo not drawn), the Potency result is “inactive”.

Turning to `CCCCc1c(-c2cccc(Cl)c2)ncn1CCc1ccccc1OC`, the Potency is 31.6 µM (active). Under `CC(Oc1cc(F)ccc1[N+](=O)[O-])C(=O)Nc1ccc(S(=O)(=O)N2CCCC2)cc1` (stereo not drawn) stands “inactive”.

For `C/C(=N\Nc1ccc([N+](=O)[O-])cc1)c1cc2ccccc2o1`, the Potency result was “inactive”. Turning to `COc1ccccc1N1C(=O)CC(N(O)c2ccccc2)C1=O` (stereo not drawn), the Potency result is “inactive”. For the molecule `Cc1ccc(/C=C/C(=O)c2ccc(N3CCOCC3)cc2)s1`, the Potency result is “inactive”. The figure for `O=C(Nc1nnc(-c2cccs2)o1)c1cccc(Oc2ccccc2)c1` is 28.2 µM (active). As for `O=C(NCc1ccccc1Cl)C1CCN(S(=O)(=O)c2ccc(-n3cnnn3)cc2)CC1`, the Potency entry was “inactive”. Under `CC[C@@H](C)[C@H](NC(=O)OC(C)(C)C)c1nnc(S(=O)(=O)Cc2cc(C)ccc2C)o1` stands 39.8 µM (active); under `CCOCCCNC(=O)c1c(N)n(-c2ccc3c(c2)OCO3)c2nc3ccccc3nc12`, “inactive”. The figure for `CCCc1nc2ccc(C)cn2c1Cc1ccccc1OC` is 39.8 µM (active); for `CCOc1cc(/C=C/C(=O)Nc2ccc(C(=O)NCCN(CC)CC)cc2)ccc1OCC(C)C` it is 22.4 µM (active). The entry for `COc1cccc(-c2ccc3c(N)c(C(=O)NCc4ccc(Cl)cc4)sc3n2)c1` is “inactive”; for `CCCCNC(=O)NNc1nc(Cl)cc(C)c1C#N` it is “inactive”; for `COCCNC(=O)c1cc2c(=O)n3cccc(C)c3nc2n(Cc2ccncc2)c1=N` it is “inactive”. As for `CC(=O)c1cc2c(s1)-c1cc(F)ccc1OC2`, the Potency result is “inactive”.

For the molecule `O=C(NCc1cccnc1)/C(=C\c1ccc(-c2ccc(Cl)c(Cl)c2)o1)S(=O)(=O)c1ccccc1`, the Potency is 22.4 µM (active). As to `Cc1ccc(N2C(=O)/C(=C/NC3CCS(=O)(=O)C3)c3ccccc3C2=O)c(C)c1` (stereo not drawn), the Potency entry was “inactive”. Under `O=C1c2oc3ccc(Cl)cc3c(=O)c2C(c2ccccn2)N1CCCN1CCOCC1` (stereo not drawn) stands “inactive”; under `Cc1cc(C2(c3ccc(O)c(C)c3)C(=O)N(C)c3ccc(Br)cc32)ccc1O`, 44.7 µM (active); under `C=CCn1c(N)c(C(=O)OCCC)c2nc3ccccc3nc21`, “inactive”.

`COc1ccc(Cc2noc(CN(C)CCN3CCc4ccccc4C3)n2)cc1OC`: the Potency result is “inactive”. The entry for `CCN(CC)Cc1c(O)c(Cl)cc2c(C)c(C)c(=O)oc12` is “inactive”; for `OC(CN1CCN(C(c2ccccc2)c2ccccc2)CC1)c1ccc(Br)cc1` (stereo not drawn) it is “inactive”; for `CN(Cc1ccsc1)C(=O)CCc1nnc(CCCc2ccccc2)o1` it is “inactive”. The figure for `O=C1/C(=C\c2cc([N+](=O)[O-])ccc2O)SC(=S)N1Cc1ccc(Cl)cc1` is 35.5 µM (active); for `CCSc1nnc(NC(=O)CSc2nc3c(cc2C#N)CCCC3)s1` it is “inactive”; for `Cc1cccc(C2=NN(c3ccc(Br)cc3)[C@@H](C(=O)N3CCOC3=O)[C@@H]2c2ccc(Cl)cc2)c1` it is “inactive”. Under `CCCCOC(=O)c1ccc(NC(=O)C(=O)NCCN(CC)CC)cc1` stands “inactive”; under `Cc1ccc(C(=O)c2oc3ccccc3c2NC(=O)c2cc(-c3ccccc3O)[nH]n2)cc1`, “inactive”. `Oc1ccc(NCc2cccs2)cc1`: the Potency result is “inactive”.
